Laboratory results published in publication PMC6212790, “How bacterial xenogeneic silencer rok distinguishes foreign from self DNA in its resident genome”.
Whole data set: some 33,000 sequences, median “e-score” near -0.038, cut for the highest 2% near 0.33. What follows is part of a selection rich in the highest values, with near analogues and random picks from the rest.

Target: T1, GST-Rok-C97-191 (Bacillus subtilis subsp. subtilis str. …, UniProt O34857 97-191)
T1 sequence: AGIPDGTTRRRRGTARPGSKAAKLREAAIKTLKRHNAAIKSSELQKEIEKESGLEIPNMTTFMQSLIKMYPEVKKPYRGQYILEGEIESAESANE
Assay: protein binding microarray; Rok is a gene silencer of Bacillus subtilis; high values mean tight binding
Conditions: protein: recombinant; tags: GST (pTH5325, pDEST15-Magic modified); dsDNA, one strand shown
How it was run: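 Each has a 25-mer constant primer and a 35-mer variable part from a de Bruijn sequence of order 10, covering every non-palindromic 8-mer at least 32 times (palindromic 16). Preference for each 8-mer is given as a rank-based, unitless enrichment score (E-score). Its range runs from 0.5 (most favored) to −0.5 (most disfavored).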

Row | Sequence | binding signal [E-score]
1 | ATCTATAG | 0.295
2 | CTCGACGA | -0.162
3 | CAGTAGTA | 0.362
4 | GGCAGTTA | 0.0872
5 | CAAGCAGA | 0.0345
6 | AATTACAG | 0.249
7 | CAGAACTA | 0.309
8 | AGTCAAGG | -0.145
9 | ATAGTTTC | 0.292
10 | TATATAAA | 0.394
11 | AGAATATA | 0.231
12 | AGTCTTGC | 0.0754
13 | ACGAATAG | 0.0145
14 | ATACTACA | 0.388
15 | GTGCAAAA | 0.0465
16 | AAAGTTTG | -0.0186
17 | AGTATATC | 0.261
18 | TGTATACA | 0.37
19 | AGTCCATC | -0.159
20 | ATGCGCGG | -0.168
21 | AATCTACG | 0.36
22 | CTGAAGCA | -0.0795
23 | AGTTTCTG | 0.0882
24 | TGCGGCAA | 0.0751
25 | CGGCTAAC | 0.00729

Row | Sequence | binding signal [E-score]
26 | GCAATCCC | -0.104
27 | GGAATCGA | 0.209
28 | GCCCTGTA | -0.192
29 | CAATTTTA | 0.234
30 | TCTAATAA | 0.105
31 | CCTACAGA | 0.064
32 | GTACTTAA | 0.314
33 | ATAATAAT | 0.31
34 | GATGTAAA | 0.164
35 | ATGGCGCA | -0.0193
36 | GGACTAAA | 0.0947
37 | CAGAAACG | -0.0943
38 | GATTCTAC | 0.406
39 | CTTAAAGA | -0.126
40 | CATTAGTA | 0.26
41 | ACTAAGCA | 0.0291
42 | AGCGCAAG | -0.0906
43 | GGTAATTA | 0.395
44 | GGACAGAC | -0.0976
45 | ACCCACTG | -0.0641
46 | GATATAAC | 0.297
47 | CTAAAATA | 0.295
48 | ACTAAATC | 0.35
49 | AGAGCTAA | 0.148
50 | CCAGGCCG | -0.0324

Row | Sequence | binding signal [E-score]
51 | GATAGCTA | 0.367
52 | TGCCGAAA | -0.0675
53 | CGGTCGCA | -0.0742
54 | GCTAGAAA | 0.314
55 | TTATCCAA | 0.108
56 | AGTTTCCG | 0.112
57 | GTAACTAC | 0.417
58 | AGGAGGGA | -0.173
59 | CGTAGTTC | 0.213
60 | ATATGTAA | 0.28
61 | ACGGTAGA | 0.318
62 | CCTATATC | 0.0424
63 | CGTAAAAA | -0.0178
64 | CGTCTGAA | -0.0845
65 | CTGCTATA | 0.039
66 | ATAGCTAG | 0.271
67 | AAAAATAG | 0.2
68 | AAAATAGC | 0.21
69 | ACGCCAAA | -0.128
70 | CACCTAAA | 0.0109
71 | AATGTAAA | 0.329
72 | ATAATTAG | 0.354
73 | AAATAATA | 0.317
74 | CTAACTAA | 0.288
75 | ATTTTACC | 0.322

Row | Sequence | binding signal [E-score]
76 | ACCTTGCT | -0.156
77 | ATAGGTAG | 0.358
78 | CGACTCTA | -0.0898
79 | AAACTAAA | 0.296
80 | AGTCAGCA | -0.0559
81 | TACTAGAA | 0.348
82 | ATTATATA | 0.446
83 | GTACATAA | 0.328
84 | ACAAGCAC | 0.019
85 | TACGGCCA | -0.0766
86 | CCCAACTA | 0.257
87 | TCAATTAA | 0.161
88 | ATAGATAC | 0.357
89 | TAGTATAA | 0.413
90 | AGAAAATG | 0.187
91 | ATAATTCA | 0.245
92 | AATGTAGA | 0.359
93 | CATGCTCC | -0.102
94 | AACGCAAA | -0.043
95 | ACGCGCTC | -0.0411
96 | AAGTTTCC | 0.148
97 | ACTGAAGG | -0.0541
98 | AAAACCAA | 0.0758
99 | ACTTAAAG | -0.106
100 | ATAAATTA | 0.259

Row | Sequence | binding signal [E-score]
101 | CCGAGTCG | -0.148
102 | CAACGGCA | -0.159
103 | CGTATATC | 0.316
104 | ATCTAACA | 0.192
105 | AACTAGAA | 0.363
106 | ATGGCACC | -0.0965
107 | ACGTTTTC | 0.12
108 | AAGCGGGG | -0.141
109 | GCTTATAA | 0.101
110 | TAACAGTA | 0.342
111 | ATTTGTAC | 0.333
112 | ACTATTAC | 0.4
113 | ACAGATAT | 0.185
114 | CTATATTC | 0.274
115 | ACTTTCTC | 0.0481
116 | TACCTAAA | 0.369
117 | AATCTACT | 0.43
118 | ATTTGTAA | 0.203
119 | GCTCGAGC | -0.176
120 | AGTAGAAA | 0.448
121 | GTACATAC | 0.172
122 | CTTATTAC | 0.332
123 | AATATAAT | 0.23
124 | CAATAATA | 0.312
125 | AGAGCCAA | -0.0861

Row | Sequence | binding signal [E-score]
126 | GTAGTTAA | 0.405
127 | TAGTAAAA | 0.37
128 | CGAAAATA | 0.204
129 | CGGTAAGA | -0.0738
130 | CTAACTAG | 0.268
131 | TAAAAGGA | -0.0824
132 | AAAGTAGA | 0.298
133 | CCCTACTA | 0.124
134 | CTGTAAAA | 0.0478
135 | TTATAAAA | 0.218
136 | ATAGTACC | 0.254
137 | AACTCATA | 0.0551
138 | AACTAGTA | 0.47
139 | TAGATAAA | 0.292
140 | AAAACAAC | 0.116
141 | GGTAACGA | 0.0496
142 | GGTACTAA | 0.249
143 | AGAAGACA | 0.059
144 | ATGTGCAC | -0.0271
145 | AATGTATG | 0.309
146 | ACAAATAT | 0.337
147 | GCTACTAC | 0.264
148 | GGCGACAC | -0.0519
149 | ACACTACA | 0.294
150 | GAACGTCA | -0.14

Row | Sequence | binding signal [E-score]
151 | AGACTAGA | 0.199
152 | TACTTACA | 0.31
153 | AGCTGAAC | -0.0772
154 | AAGTTCCA | -0.0431
155 | AGTAGATC | 0.323
156 | ACTAATAC | 0.248
157 | TCGCCCAA | -0.12
158 | CGTATATA | 0.258
159 | CTAGCTAC | 0.163
160 | AGTACTTG | 0.296
161 | AATATTTA | 0.311
162 | CTAAACTA | 0.386
163 | GTAACCAA | 0.000641
164 | GGCTTCTA | 0.11
165 | TTACTAAA | 0.335
166 | CATAATGA | 0.175
167 | CCCGCTAC | -0.0971
168 | CTAGAAAA | 0.312
169 | ACCTCCCG | -0.064
170 | AACCATAA | 0.0116
171 | CTCTTAGA | -0.0403
172 | GATAGTAA | 0.367
173 | ACCCGTTG | -0.159
174 | ACTAACAC | 0.0585
175 | ATATCTAC | 0.377

Row | Sequence | binding signal [E-score]
176 | ACAAGTCT | -0.182
177 | TAAGCATA | 0.00925
178 | GAACTAGC | 0.205
179 | CTATAATC | 0.222
180 | GTAGTAAC | 0.307
181 | AGCTACTG | 0.233
182 | ACATATGG | 0.132
183 | GTGTACAA | 0.213
184 | ATTAGCAC | 0.0299
185 | AGAACTAC | 0.369
186 | AGGCACAT | -0.0618
187 | AAAGTTCT | 0.145
188 | TTAACTAA | 0.235
189 | ATTGTCCG | -0.0512
190 | ATGTATAA | 0.364
191 | GCAGATTA | 0.028
192 | CATAGACA | -0.0183
193 | GCGATATA | 0.282
194 | ACTGACCA | -0.00734
195 | CTATACAA | 0.3
196 | AACGTGGC | -0.0901
197 | CAGGGCTA | -0.0484
198 | GTTAGTAA | 0.163
199 | AGTTTCTC | 0.244
200 | ATCTACTG | 0.423

Row | Sequence | binding signal [E-score]
201 | TCGAGGCA | 0.00484
202 | CATAGTAA | 0.272
203 | AAATTACG | 0.273
204 | ATTACCTA | 0.337
205 | ATAGTTCG | 0.354
206 | GATTTGCC | -0.0374
207 | CGGTAAAA | 0.242
208 | ATTTCTCA | 0.126
209 | ACAGGTTC | -0.0931
210 | GTCTATAA | 0.0588
211 | GAGAATGA | 0.00699
212 | ATTGATAG | 0.348
213 | GTTAATTA | 0.19
214 | TGTAGAAA | 0.35
215 | GATCTACC | 0.35
216 | ACTAGAAA | 0.4
217 | AGTCGTAC | 0.108
218 | GACTACCC | 0.0938
219 | ATGTATTA | 0.301
